High-throughput results deposited in PubChem BioAssay by National Center for Advancing Translational Sciences (NCATS).
Only some compounds are listed: those with a hit (about 5.7% of all), similar ones and a draw of the others.
RORg inh: qHTS for inhibitors of ROR gamma transcriptional activity. Potency, µM (titrated, usually from 53.6 µM), without a hit: at the top dose activity change, negative = inhibition, usual class: inhibitors. Nuclear receptor ROR-gamma (Mus musculus), P51450. Drosophila S2 Gal4-RORgamma UAS-luciferase reporter, 20 h. 5.4% of 310,000 active; further: nearly all actives have a fitted effect of over 60% in size
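Compounds are pin-transferred onto Drosophila Schneider cells expressing a copper-inducible Gal4–ROR gamma transactivation domain fusion. After 1 hr, copper sulfate is added to 700 uM final; luciferase is read 20 hr later.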
B2AR arrestin: qHTS assay of beta-arrestin-biased ligands of beta2-adrenergic receptor. Beta-2 adrenergic receptor (Homo sapiens), P07550. beta-arrestin recruitment to beta2AR, cell-based reporter. Potency, µM (titrated, usually from 46.1 µM), for inactives: at the highest dose activation, actives largely listed as activators. 0.02% of 330,000 active. AID 492947, 2010;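 further: 0% = DMSO controls and full agonism = EC100 isoproterenol or metaproterenol; nearly all actives have a fitted effect of over 65% in size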
Target sequence (P07550 whole entry, looked up): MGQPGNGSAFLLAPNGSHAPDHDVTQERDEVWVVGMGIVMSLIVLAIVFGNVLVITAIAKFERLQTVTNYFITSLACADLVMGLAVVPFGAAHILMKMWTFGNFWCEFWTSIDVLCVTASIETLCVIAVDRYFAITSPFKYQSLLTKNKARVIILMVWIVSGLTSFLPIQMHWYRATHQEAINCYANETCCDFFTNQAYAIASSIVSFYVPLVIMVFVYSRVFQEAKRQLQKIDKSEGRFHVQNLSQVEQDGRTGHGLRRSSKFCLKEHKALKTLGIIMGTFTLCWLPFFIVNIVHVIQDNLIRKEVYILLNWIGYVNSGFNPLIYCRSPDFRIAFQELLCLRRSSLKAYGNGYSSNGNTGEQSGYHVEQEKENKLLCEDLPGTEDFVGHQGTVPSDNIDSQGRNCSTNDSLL
Gal4-VP16 FLuc: VP16 counterscreen qHTS for inhibitors of ROR gamma transcriptional activity | Potency, µM (titrated, usually from 53.6 µM), without a hit: at the highest dose activity, negative = inhibition, actives largely listed as inhibitors | 3.5% of 310,000 active | Drosophila S2 Gal4-VP16 UAS-luciferase, luminescence, 20 h;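 further: Gal4-VP16 expression switched on by copper sulfate through the metallothionein promoter; nearly all actives have a fitted effect of over 50% in size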
NPSR antagonist: qHTS Assay for Antagonists of the Neuropeptide S Receptor: cAMP Signal Transduction | Q6W5P4 | CHO-NPSR cells, cAMP TR-FRET, antagonist mode | Potency, µM (highest dose often 38.3 µM), for the others: top-dose activity change, negative = inhibition, actives largely listed as inhibitors | 1% of 220,000 active; further: nearly all actives have a fitted effect of over 50% in size
The depositor's hits bear a star; [ ] = dose if it differs, or a comment. The call rests on the fitted dose curve; in most records, active means well fitted curve in the direction sought with a large enough effect; inconclusive means small, poorly fitted or top-dose-only effect, or another doubt; inactive means no such curve, though single readings can be large; an effect the other way counts as inactive or inconclusive. Unless noted, on the % scale 0 is the no-effect control and ±100 the full control effect; potency means the concentration at half of the fitted maximal effect.

CS(=O)(=O)N1CCN(c2ccccc2NC(=S)NC(=O)c2cccs2)CC1 was read as RORg inh 11µM*, B2AR arrestin -1%, Gal4-VP16 FLuc -19% and NPSR antagonist -49%.
Cn1c(N)c(C(=O)COC(=O)COc2ccccc2Cl)c(=O)n(C)c1=O was read as B2AR arrestin 0%.
Screening CN1CCN(c2ncc3nc(-c4cccc(C#N)c4)c(=O)n(CCC#N)c3n2)CC1 returned RORg inh -4% and Gal4-VP16 FLuc -10%.
`Cc1cccc(NC(=O)Cn2c(O)c(N=NC(N)=S)c3ccccc32)c1` gave RORg inh inconclusive, B2AR arrestin 6%, Gal4-VP16 FLuc inconclusive and NPSR antagonist -14%.
`COCCNC(=S)N/N=C/c1ccc([N+](=O)[O-])cc1` gave RORg inh inconclusive, B2AR arrestin -1%, Gal4-VP16 FLuc inconclusive and NPSR antagonist 5%[7.67 µM].
`O=C(COc1ccc(Cl)cc1)c1ccc(O)cc1O` gave RORg inh 0.16µM*, B2AR arrestin -1%, Gal4-VP16 FLuc 1.4µM* and NPSR antagonist inconclusive.
COc1ccccc1CNN was read as RORg inh inconclusive, B2AR arrestin 0%, Gal4-VP16 FLuc 5% and NPSR antagonist -20%.
`CCN(C(=O)COC(=O)c1cccc(NS(=O)(=O)c2ccc(F)c(F)c2)c1)C1CCS(=O)(=O)C1` (centres undefined) gave RORg inh 14%, B2AR arrestin 0%, Gal4-VP16 FLuc -8% and NPSR antagonist 9%.
For Cn1cnc([N+](=O)[O-])c1S(=O)(=O)c1cccc(Cl)c1 the results were RORg inh 2.8µM*, B2AR arrestin 0%, Gal4-VP16 FLuc 5µM* and NPSR antagonist -13%.
`C#CCOCCOCCOCCNc1nc(N2CCN(C(=O)[C@H](Cc3cc4ccccc4[nH]3)n3cc([C@@H](N)CC(C)C)nn3)CC2)nc(N2CCN(C(=O)[C@H](Cc3cc4ccccc4[nH]3)n3cc([C@@H](N)CC(C)C)nn3)CC2)n1` gave RORg inh inconclusive, B2AR arrestin 0%, Gal4-VP16 FLuc 16µM* and NPSR antagonist 46%.
Screening O=c1c(Br)c(Br)cnn1-c1ccccc1 returned RORg inh 3.2µM*, B2AR arrestin -1%, Gal4-VP16 FLuc 5µM* and NPSR antagonist 10µM*.
Screening CCCn1nnnc1NCc1ccccc1Cl returned RORg inh 26%, B2AR arrestin 0% and Gal4-VP16 FLuc -3%.
CCOc1ccccc1NC(=O)/C=C/c1ccccc1[N+](=O)[O-] was read as RORg inh 32%[10 µM], B2AR arrestin 2%, Gal4-VP16 FLuc -3% and NPSR antagonist -10%.
`O=C(NC(=S)Nc1ccccc1O)c1cccnc1` gave RORg inh 11µM*, B2AR arrestin 0% and Gal4-VP16 FLuc inconclusive.
Screening COc1cc2c(cc1OC)C1N(CC2)C(=O)CCC12C(=O)CCCC2=O (centres undefined) returned RORg inh -29% and Gal4-VP16 FLuc -7%.
`COc1cccc(/C=N/NC(=O)c2cccc(N3CCCC3=O)c2)c1` gave RORg inh 20%, B2AR arrestin 0% and Gal4-VP16 FLuc -2%.
Screening CCc1ccc(C)c(OC(=O)c2cncc(Br)c2)c1 returned RORg inh -1%[1.91 µM], B2AR arrestin -2% and Gal4-VP16 FLuc -1%.
For CCOC(=O)N1CCN(S(=O)(=O)c2ccc(C(=O)Nc3nnc(CSC)o3)cc2)CC1 the results were RORg inh 13µM*, B2AR arrestin -1%, Gal4-VP16 FLuc inconclusive and NPSR antagonist -4%.
For CC(=O)c1cccc(NC(=O)NC2CCCCCCC2)c1 the results were RORg inh -10%, B2AR arrestin 0% and Gal4-VP16 FLuc -21%.
CC(/C=N/n1c(-c2ccccc2)n[nH]c1=S)=C\c1ccco1 was read as RORg inh inconclusive, B2AR arrestin 0%, Gal4-VP16 FLuc 7.1µM* and NPSR antagonist -6%[46.1 µM].
For CCOc1ccc(NS(=O)(=O)c2ccc(-c3coc(C)n3)cc2)cc1 the results were RORg inh 25%, B2AR arrestin 0% and Gal4-VP16 FLuc -9%.
Screening CC(=O)NC(c1ccc(Cl)cc1Cl)c1ccc2cccnc2c1O (centres undefined) returned RORg inh 2µM*, B2AR arrestin 0% and Gal4-VP16 FLuc 1.8µM*.
Screening N#CC1=C(N)SC(N)=C(C#N)C1CCc1ccccc1 returned RORg inh 7.9µM*, B2AR arrestin 0%, Gal4-VP16 FLuc inconclusive and NPSR antagonist 1%[46.1 µM].
`CC(C)(C)c1cc(NCc2ccccn2)n2ncc(-c3ccc(Cl)cc3)c2n1` gave RORg inh 0.56µM*, B2AR arrestin -1%, Gal4-VP16 FLuc inconclusive and NPSR antagonist inconclusive.
Screening CCCCCCCC(=O)N/N=C/c1ccc([N+](=O)[O-])o1 returned RORg inh -22%, B2AR arrestin 0%, Gal4-VP16 FLuc inconclusive and NPSR antagonist 0%.
`CN1C/C(=C/c2ccc(B(O)O)cc2)C(=O)/C(=C/c2ccc(B(O)O)cc2)C1` gave RORg inh 2µM* and Gal4-VP16 FLuc 4.5µM*.
Screening CC(C)Oc1ccc(/C=C(/NC(=O)c2ccccc2)C(=O)NCCC(=O)O)cc1 returned RORg inh 11µM*, B2AR arrestin 0%, Gal4-VP16 FLuc -17% and NPSR antagonist 12%.
Screening CCOC(=O)c1c(NC(=O)CSc2nc3ccccc3o2)sc(C(C)=O)c1C returned RORg inh 13µM*, B2AR arrestin -3%, Gal4-VP16 FLuc inconclusive and NPSR antagonist -12%.
`COc1cc(NC(=O)CN2C(=O)NC(C)(c3ccc4ccccc4c3)C2=O)c(C)cc1[N+](=O)[O-]` (centres undefined) gave RORg inh inconclusive, B2AR arrestin 4%, Gal4-VP16 FLuc -8% and NPSR antagonist -13%.
Screening COCC(C)n1c(-c2ccc3c(c2)NC(=O)CO3)csc1=Nc1ccc(OC(F)F)cc1 (centres undefined) returned RORg inh inconclusive, B2AR arrestin 0%, Gal4-VP16 FLuc inconclusive and NPSR antagonist 10µM*.
Screening O=S(=O)(Nc1ccc2c(c1)OCO2)c1ccc(Br)s1 returned RORg inh inconclusive, B2AR arrestin -1%, Gal4-VP16 FLuc 22% and NPSR antagonist -25%[46.1 µM].
For CCc1cccc(NC(=S)N(CCN(C)C)C(C)c2ccncc2)c1 (centres undefined) the results were RORg inh 14µM*, B2AR arrestin 0%, Gal4-VP16 FLuc -2% and NPSR antagonist 6%.
For COc1ccc(Nc2nc(N3CCCC3)c3ccccc3n2)cc1 the results were RORg inh inconclusive, B2AR arrestin 0%, Gal4-VP16 FLuc inconclusive and NPSR antagonist inconclusive.
For COC(CC(=O)NNC(=S)Nc1ccc(Cl)cc1)OC the results were RORg inh inconclusive, B2AR arrestin 0%, Gal4-VP16 FLuc inconclusive and NPSR antagonist 6%.
`CCc1ccc(Nc2nnc(SCC(=O)NC(=O)c3cccn3C)s2)cc1` gave RORg inh inconclusive, B2AR arrestin 3%, Gal4-VP16 FLuc 4%[10 µM] and NPSR antagonist -1%.
